Reference: PubChem BioAssay (NCI)
The panel holds about 83,000 compounds, 20% with a hit somewhere; the sample as a whole holds those more often.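 Results are percent growth after 48 hours of single-concentration exposure. 100 means growth as in untreated cells, lower positive values show inhibition; negative values down to -100 show cell death.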 Unmarked numbers belong to inactive results. Active and inactive are the calls of the source. Rule for the calls: active = growth percent below 10; inactive = the rest.

Columns and labels:
Test in all cases: NCI-60 one-dose screen, 48 h (100 = growth as untreated, 0 = no growth, -100 = all killed)
Settings in all cases: 10 µM
NCI-H23 lung = system: NCI-H23 lung
NCI-H226 lung = system: NCI-H226 lung
NCI-H322M lung = system: NCI-H322M lung
HOP-62 NSCLC = system: HOP-62 NSCLC
NCI-H460 lung = system: NCI-H460 lung
HOP-92 NSCLC = system: HOP-92 NSCLC
NCI-H522 lung = system: NCI-H522 lung
A549/ATCC NSCLC = system: A549/ATCC NSCLC
786-0 renal = system: 786-0 renal
COLO 205 colon = system: COLO 205 colon

| Structure (SMILES) | growth (NCI-H23 lung) | growth (NCI-H226 lung) | growth (NCI-H322M lung) | growth (HOP-62 NSCLC) | growth (NCI-H460 lung) | growth (HOP-92 NSCLC) | growth (NCI-H522 lung) | growth (A549/ATCC NSCLC) | growth (786-0 renal) | growth (COLO 205 colon) |
| --- | --- | --- | --- | --- | --- | --- | --- | --- | --- | --- |
| CC(=O)c1cc(C(=O)N2c3ccccc3Sc3ccccc32)n2ccc(C)cc12 | 42% | 40.2% | 72.2% | 58.6% | 12.3% | 38.1% | 49.6% | 56.9% | 44.5% | 67.7% |
| COc1ccccc1[C@H]1C(C(=O)c2ccc(Cl)cc2)C2(N[C@@H]1c1ccccc1)C(=O)Nc1ccc(Cl)cc12 (stereo not given in full) | -1.97% (active) | 4.06% (active) | 32.9% | 26% | 8.58% (active) | 7.15% (active) | -5.89% (active) | 15.8% | 8.8% (active) | -69.7% (active) |
| C/C(=C\CC/C=C(\C)CC/C=C(\C)CC[C@@H](O)C(C)(C)O)CC/C=C(\C)CC[C@@H](O)C(C)(C)O | 31.8% | 38.8% | 98.1% | 96.6% | 32% | 26% | 21.8% | 26.1% | 47.4% | 41.9% |
| N#Cc1ccc(-c2nn(-c3ccc(C(=O)O)cc3)cc2CNc2cc(Cl)cc(Cl)c2)cc1 | 18.7% | 47.2% | 58% | 41.8% | 32.3% | 46.8% | 73.1% | 53.7% | 36% | 109% |
| Cc1ccc(/C=C/C(=O)c2ccc(NC(=O)CSc3nnc(-c4c[nH]c5ccccc45)n3-c3ccccc3)cc2)c(C)c1 | -1.3% (active) | 33.1% | 75.8% | 99.4% | -35.8% (active) | 76.8% | 25% | 54.3% | 65.8% | 70.5% |
| O=C1Nc2ccc(F)cc2/C1=C/c1cccc(OCc2ccccc2)c1 | 24.8% | 35.3% | 47.6% | 48.4% | 7.06% (active) | 18.8% | 5.02% (active) | 41.8% | 33.7% | 34.1% |
| O=C(NC(=S)N1CCN(c2ncnc3c2cnn3-c2ccccc2)CC1)c1ccc(Cl)cc1 | 55.5% | 52.3% | 66.8% | -2.01% (active) | 53.3% | 14.7% | 38% | 54.3% | 27.8% | 77.4% |
| COc1ccc(C2NC(=S)NC(C)=C2C(=O)OC(C)C)cc1OC (stereo not given) | 111% | 94.8% | 96.8% | 103% | 114% | 101% | 102% | 114% | 93.2% | 140% |
| C=C(C)[C@@H]1CC[C@]2(C(=O)OC)CC[C@]3(C)[C@H](CC[C@@H]4[C@@]5(C)CC[C@H](N)C(C)(C)[C@@H]5CC[C@]43C)[C@@H]12 | -94.8% (active) | -89.3% (active) | -96.5% (active) | -81.6% (active) | -53.7% (active) | -68.9% (active) | -77.8% (active) | -86.9% (active) | -98% (active) | -68.9% (active) |
| O=C(NO)c1ccc(CNC(=O)[C@H]2Cc3c([nH]c4ccccc34)[C@H](c3ccccc3)N2)cc1 | 34% | 64.2% | 43.2% | 18.7% | 27.7% | -2.26% (active) | -8.88% (active) | 50.6% | 53.9% | -55.5% (active) |
| COc1cc(C2CC(c3ccc(C)cc3)=Nc3c(N)nc(N)nc3N2)ccc1Oc1nc(Nc2ccc(F)cc2)nc(N(C)C)n1 (stereo not given) | 73% | 61.4% | 86.6% | 93.9% | 37.7% | 9.32% (active) | 87.3% | 88.1% | 50.4% | 48.1% |
| OCc1[nH]nc2cc(Nc3ncc4ccc(Br)c(OC5CCC(O)CC5)c4n3)ccc12 (stereo not given) | -88.8% (active) | -2.72% (active) | -17.9% (active) | 0.469% (active) | 2.31% (active) | 20.9% | -31.2% (active) | 4.04% (active) | -26% (active) | -76.9% (active) |
| O=C1Nc2ccc(Cl)cc2/C1=C/c1ccc(OCc2ccc(Br)cc2F)cc1 | 7.12% (active) | 6.85% (active) | 48.2% | 5.12% (active) | 7.07% (active) | 10.9% | 23.3% | 34.1% | 2.33% (active) | 51.6% |
| COc1ccc(CN2[C@@H](C(=O)NCc3ccc(C(=O)NO)cc3)Cc3c([nH]c4ccccc34)[C@@H]2C2CC2)cc1 | 21.3% | 50.8% | 42% | 24% | 13.7% | -3.87% (active) | -17% (active) | 40.3% | 28.4% | -40.3% (active) |
| Nc1nc(Nc2ccc(Cl)cc2)n(Cc2cccc(Br)c2)n1 | -37.9% (active) | -12.6% (active) | 11.8% | -30.4% (active) | -65.9% (active) | -49.5% (active) | -46.2% (active) | 8.74% (active) | -46.8% (active) | -68.8% (active) |
| O=C(Nc1ccc(I)cc1F)c1cc(-c2ccc(F)cc2F)ccc1O | -22% (active) | -7.15% (active) | 6.19% (active) | -10.6% (active) | 2% (active) | -26.3% (active) | -9.59% (active) | 9.86% (active) | 16.7% | -35.6% (active) |
| O=C(c1ccc(Cl)cc1)C1[C@H](c2ccccc2Br)[C@@H](c2ccccc2)NC12C(=O)Nc1ccc(Br)cc12 (stereo not given in full) | 3.35% (active) | 12.5% | 41.6% | 31.2% | 2.66% (active) | 4.57% (active) | -24.4% (active) | 0.826% (active) | -2.24% (active) | -49.6% (active) |
| CC1(c2ccccc2)NC(=O)N(CC(=O)Nc2ccc(C(=O)/C=C/C=C/c3ccccc3)cc2)C1=O (stereo not given) | 73.4% | 57.2% | 73.9% | 77.2% | 73.2% | 57.3% | 75.8% | 58.7% | 7.33% (active) | 98% |
| CCN1CCN(c2ccc(NC(=O)Nc3ccc(-c4cc(C(=O)NC(C)C)c5ncccc5n4)cc3)cc2C(F)(F)F)CC1 | -86.3% (active) | -81.2% (active) | -66% (active) | -87.8% (active) | -40.5% (active) | -77.2% (active) | -86.3% (active) | -87.6% (active) | -93.6% (active) | -78.2% (active) |
| O=C(c1ccc(O)cc1)C1[C@H](c2ccc(Br)cc2)[C@@H](c2ccccc2)NC12C(=O)Nc1ccc(Br)cc12 (stereo not given in full) | -54.4% (active) | -34.5% (active) | 10.4% | -36.2% (active) | 6.63% (active) | -21.3% (active) | -41.6% (active) | 13.4% | -5.43% (active) | -85.2% (active) |
| Cc1ccc(-c2nc3ccc(C(=O)N=Nc4c(O)[nH]c5ccc([N+](=O)[O-])cc45)cc3[nH]2)cc1 | 64.6% | 45.4% | 105% | 88.5% | 103% | 44.3% | 78.3% | 98% | 85.2% | 70.9% |
| O=C(CSc1nnc(-c2c[nH]c3ccccc23)n1-c1ccccc1)c1ccc(Br)cc1 | 54% | 39.1% | 45.7% | 73.6% | 34.5% | 28.1% | 46.3% | 29.9% | 82.4% | 13.5% |
| CC(=O)NCC1=C(C)C=C2C(=O)[C@](C)(O)C3(CC3)C(C)=C21 | -76.6% (active) | -72.2% (active) | -30% (active) | -54.4% (active) | 4.33% (active) | -14.1% (active) | -64.8% (active) | -50.3% (active) | -40.8% (active) | -81.4% (active) |
| CCOc1ccc2ncc(C#Cc3cncc(C(=O)Nc4ccc(CN5CCN(C)CC5)c(C(F)(F)F)c4)c3)n2n1 | -70% (active) | -59.1% (active) | -76% (active) | -46.8% (active) | -52.9% (active) | -46.6% (active) | -41.3% (active) | -33.9% (active) | -43.8% (active) | -45.8% (active) |
| O=C(Nc1cccc([N+](=O)[O-])c1)Nc1cccc([N+](=O)[O-])c1 | 65.5% | 74.4% | 89.2% | 92.7% | 70.5% | 80.4% | 64.8% | 82.2% | 74% | 121% |
| O=C(CNc1nc(-c2ccccc2)cs1)Nc1cccc([N+](=O)[O-])c1 | -92.5% (active) | -42.5% (active) | -71.4% (active) | -76.2% (active) | 4.92% (active) | -49.2% (active) | -83.2% (active) | -72.7% (active) | -85.1% (active) | -64.1% (active) |
